# Biological target: T1, TALE1-HN (CACNA1C site 1 activator) (Xanthomonas (engineered), UniProt P14727 SEQ:1-983)
# T1 chain: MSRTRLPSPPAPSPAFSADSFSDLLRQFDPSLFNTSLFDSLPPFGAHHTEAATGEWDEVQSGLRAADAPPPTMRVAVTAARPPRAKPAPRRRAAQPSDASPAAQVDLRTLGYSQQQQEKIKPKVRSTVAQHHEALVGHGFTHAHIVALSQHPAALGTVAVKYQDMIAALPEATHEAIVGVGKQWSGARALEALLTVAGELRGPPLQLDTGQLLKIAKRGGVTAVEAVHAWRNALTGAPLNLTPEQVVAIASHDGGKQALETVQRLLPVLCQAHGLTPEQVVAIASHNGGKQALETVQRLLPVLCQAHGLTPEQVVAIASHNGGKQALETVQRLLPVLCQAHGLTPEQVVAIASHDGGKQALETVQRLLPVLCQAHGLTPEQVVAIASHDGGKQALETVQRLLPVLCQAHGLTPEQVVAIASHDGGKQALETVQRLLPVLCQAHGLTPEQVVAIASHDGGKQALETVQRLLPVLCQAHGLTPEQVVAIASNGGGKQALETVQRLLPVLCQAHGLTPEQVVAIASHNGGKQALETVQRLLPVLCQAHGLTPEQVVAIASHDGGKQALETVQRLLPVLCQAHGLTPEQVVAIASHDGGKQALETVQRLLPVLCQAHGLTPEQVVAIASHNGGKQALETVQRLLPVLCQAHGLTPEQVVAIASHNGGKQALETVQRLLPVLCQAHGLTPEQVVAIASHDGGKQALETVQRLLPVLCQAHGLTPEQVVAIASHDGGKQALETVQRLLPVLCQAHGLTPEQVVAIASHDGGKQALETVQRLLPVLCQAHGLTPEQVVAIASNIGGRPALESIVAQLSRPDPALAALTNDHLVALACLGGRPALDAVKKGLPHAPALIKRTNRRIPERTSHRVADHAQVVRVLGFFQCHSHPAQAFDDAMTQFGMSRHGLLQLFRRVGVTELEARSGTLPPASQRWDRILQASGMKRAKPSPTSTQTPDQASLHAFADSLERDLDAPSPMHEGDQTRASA
# Assay: cell_activity; luciferase reporter
# Settings: tags: VP64, 2A-GFP; dsDNA, one strand shown
# Method: TALEs using NN, NK, NH, and HN as the G-targeting RVD were synthesized to target two distinct 18 bp target sites in the human CACNA1C locus. Changes in mRNA are measured using qRT-PCR as described previously. VP64, VP64 transcription activation domain. All results are collected from three independent experiments in HEK 293FT cells. Error bars indicate s.e.m.; n=3. FIG. 19(b) discloses SEQ ID NOS 63 and 62, respectively, in order of appearance.
# To determine whether NH and HN are suitable replacements for NN as the G-specific RVD, specificity and activity strength of NN, NK, NH, and HN were directly compared. Two 18 bp targets within the CACNA1C locus in the human genome were chosen and four TALEs for each target were constructed, using NN, NK, NH, or HN as the G-targeting RVD (FIG. 19a). […] For each CACNA1C target site, four luciferase reporters were constructed: wild type genomic target, and wild type target with 2, 4, or all guanines mutated into adenines (FIG. 19a, G-to-A reporters), and compared the activity of each TALE using these reporters (FIG. 19a). […] Thus, focus was placed on the RVDs NN, NK, and NH in subsequent experiments to assess their usefulness in modulating transcription at endogenous human genome targets.
row,Sequence,binding signal
1,TCAACCCCTGCCGGCCCA,30.8 % reduction vs wild-type site
